# In ChEMBL document CHEMBL1961873, “Compounds: GSK PKIS; Assays: Nanosyn kinase panel” (2012):
# How the values were obtained:
# [1] = biological target: Serine/threonine-protein kinase MARK2 (Homo sapiens) (UniProt Q7KZI7); conditions: at 1 µM
# [2] = biological target: PAS domain-containing serine/threonine-protein kinase (Homo sapiens) (UniProt Q96RG2); conditions: at 0.1 µM
# [3] = biological target: PAS domain-containing serine/threonine-protein kinase (Homo sapiens) (UniProt Q96RG2); conditions: at 1 µM
# [4] = biological target: Phosphorylase b kinase gamma catalytic chain, skeletal muscle/heart isoform (Homo sapiens) (UniProt Q16816); conditions: at 0.1 µM
# [5] = biological target: Phosphorylase b kinase gamma catalytic chain, skeletal muscle/heart isoform (Homo sapiens) (UniProt Q16816); conditions: at 1 µM
# [6] = biological target: T1, Phosphorylase b kinase gamma catalytic chain, liver/testis isoform (Homo sapiens) (UniProt P15735); conditions: at 0.1 µM
# T1 sequence (whole entry): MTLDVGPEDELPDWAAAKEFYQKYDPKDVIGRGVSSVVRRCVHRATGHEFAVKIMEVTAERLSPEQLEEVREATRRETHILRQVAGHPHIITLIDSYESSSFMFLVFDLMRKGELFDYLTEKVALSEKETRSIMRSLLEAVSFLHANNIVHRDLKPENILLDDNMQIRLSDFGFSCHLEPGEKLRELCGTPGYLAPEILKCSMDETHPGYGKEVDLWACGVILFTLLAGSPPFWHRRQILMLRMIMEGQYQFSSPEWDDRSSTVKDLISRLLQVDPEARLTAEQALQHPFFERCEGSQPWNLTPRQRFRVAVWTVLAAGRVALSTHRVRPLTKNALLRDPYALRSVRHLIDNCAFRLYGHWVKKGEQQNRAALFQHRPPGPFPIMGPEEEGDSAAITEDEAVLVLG
# [7] = biological target: T1, Phosphorylase b kinase gamma catalytic chain, liver/testis isoform (Homo sapiens); conditions: at 1 µM
# [8] = biological target: Serine/threonine-protein kinase pim-1 (Homo sapiens) (UniProt P11309); conditions: at 0.1 µM
# [9] = biological target: Serine/threonine-protein kinase pim-1 (Homo sapiens) (UniProt P11309); conditions: at 1 µM
# [10] = biological target: Serine/threonine-protein kinase pim-2 (Homo sapiens) (UniProt Q9P1W9); conditions: at 0.1 µM
# [11] = biological target: Serine/threonine-protein kinase pim-2 (Homo sapiens) (UniProt Q9P1W9); conditions: at 1 µM
# [12] = biological target: Serine/threonine-protein kinase pim-3 (Homo sapiens) (UniProt Q86V86); conditions: at 0.1 µM
# [13] = biological target: Serine/threonine-protein kinase pim-3 (Homo sapiens) (UniProt Q86V86); conditions: at 1 µM
# [14] = biological target: T2, MAP kinase-activated protein kinase 5 (Homo sapiens) (UniProt Q8IW41); conditions: at 0.1 µM
# T2 sequence (whole entry): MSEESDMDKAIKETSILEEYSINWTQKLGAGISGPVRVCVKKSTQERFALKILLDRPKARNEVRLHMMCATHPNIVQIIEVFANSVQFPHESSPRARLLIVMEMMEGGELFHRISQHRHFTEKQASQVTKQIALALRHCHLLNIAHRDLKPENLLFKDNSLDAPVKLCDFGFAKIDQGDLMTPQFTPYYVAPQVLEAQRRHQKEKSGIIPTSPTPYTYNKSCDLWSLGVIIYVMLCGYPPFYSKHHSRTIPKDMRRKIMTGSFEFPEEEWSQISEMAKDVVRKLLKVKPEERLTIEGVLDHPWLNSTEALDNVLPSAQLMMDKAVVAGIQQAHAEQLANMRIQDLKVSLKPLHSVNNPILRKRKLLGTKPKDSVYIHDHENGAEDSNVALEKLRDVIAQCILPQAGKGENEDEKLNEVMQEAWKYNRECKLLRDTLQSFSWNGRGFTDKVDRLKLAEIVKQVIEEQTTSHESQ
# [15] = biological target: T2, MAP kinase-activated protein kinase 5 (Homo sapiens); conditions: at 1 µM
# [16] = biological target: Serine/threonine-protein kinase SIK1 (Homo sapiens) (UniProt P57059); conditions: at 0.1 µM
# [17] = biological target: Serine/threonine-protein kinase SIK1 (Homo sapiens) (UniProt P57059); conditions: at 1 µM
# [18] = biological target: Serine/threonine-protein kinase SIK2 (Homo sapiens) (UniProt Q9H0K1); conditions: at 0.1 µM
# [19] = biological target: Serine/threonine-protein kinase SIK2 (Homo sapiens) (UniProt Q9H0K1); conditions: at 1 µM
# [20] = biological target: T3, Serine/threonine-protein kinase TBK1 (Homo sapiens) (UniProt Q9UHD2); conditions: at 0.1 µM;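 note: values are the mean TBK1 inhibition, taken from the GSK PKIS screening data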
# T3 sequence (whole entry): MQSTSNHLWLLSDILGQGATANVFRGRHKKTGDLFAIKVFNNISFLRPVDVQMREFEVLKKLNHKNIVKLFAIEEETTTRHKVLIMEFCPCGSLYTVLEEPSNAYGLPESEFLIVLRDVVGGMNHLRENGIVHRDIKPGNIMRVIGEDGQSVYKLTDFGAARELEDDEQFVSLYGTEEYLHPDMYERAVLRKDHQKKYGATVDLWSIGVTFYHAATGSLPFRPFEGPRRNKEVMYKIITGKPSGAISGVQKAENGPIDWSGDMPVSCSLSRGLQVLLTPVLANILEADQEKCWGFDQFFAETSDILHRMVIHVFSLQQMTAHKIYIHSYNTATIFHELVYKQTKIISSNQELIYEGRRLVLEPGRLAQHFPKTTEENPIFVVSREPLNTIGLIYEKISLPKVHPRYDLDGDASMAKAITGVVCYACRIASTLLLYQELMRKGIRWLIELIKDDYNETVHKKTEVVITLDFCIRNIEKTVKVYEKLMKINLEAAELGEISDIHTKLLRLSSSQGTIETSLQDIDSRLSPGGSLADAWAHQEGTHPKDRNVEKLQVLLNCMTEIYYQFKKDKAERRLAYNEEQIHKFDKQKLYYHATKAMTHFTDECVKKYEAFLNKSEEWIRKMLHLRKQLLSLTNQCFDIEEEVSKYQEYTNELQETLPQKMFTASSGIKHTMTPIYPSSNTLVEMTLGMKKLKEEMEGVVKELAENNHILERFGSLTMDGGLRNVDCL
# Sequence of Serine/threonine-protein kinase pim-1 (Homo sapiens) (P11309 whole entry, looked up): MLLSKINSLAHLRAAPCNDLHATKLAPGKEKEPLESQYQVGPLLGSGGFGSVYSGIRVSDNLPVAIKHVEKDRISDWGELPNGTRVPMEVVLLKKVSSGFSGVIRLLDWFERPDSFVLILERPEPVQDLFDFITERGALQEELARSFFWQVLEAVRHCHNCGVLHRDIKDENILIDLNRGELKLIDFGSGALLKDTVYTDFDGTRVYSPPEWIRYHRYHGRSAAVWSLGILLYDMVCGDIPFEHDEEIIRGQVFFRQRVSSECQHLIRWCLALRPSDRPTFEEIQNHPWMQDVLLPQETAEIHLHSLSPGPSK
# Sequence of Serine/threonine-protein kinase pim-2 (Homo sapiens) (Q9P1W9 whole entry, looked up): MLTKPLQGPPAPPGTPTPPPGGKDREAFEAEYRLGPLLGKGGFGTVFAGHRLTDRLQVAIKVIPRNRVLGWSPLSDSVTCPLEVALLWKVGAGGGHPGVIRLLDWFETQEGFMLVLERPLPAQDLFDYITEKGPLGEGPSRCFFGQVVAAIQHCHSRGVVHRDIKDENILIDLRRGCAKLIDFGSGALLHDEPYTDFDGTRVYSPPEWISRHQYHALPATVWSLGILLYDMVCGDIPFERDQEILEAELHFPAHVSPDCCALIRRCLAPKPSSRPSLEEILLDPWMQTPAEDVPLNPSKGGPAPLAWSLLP
# Sequence of Serine/threonine-protein kinase MARK2 (Homo sapiens) (Q7KZI7 whole entry, the tested form may be a part): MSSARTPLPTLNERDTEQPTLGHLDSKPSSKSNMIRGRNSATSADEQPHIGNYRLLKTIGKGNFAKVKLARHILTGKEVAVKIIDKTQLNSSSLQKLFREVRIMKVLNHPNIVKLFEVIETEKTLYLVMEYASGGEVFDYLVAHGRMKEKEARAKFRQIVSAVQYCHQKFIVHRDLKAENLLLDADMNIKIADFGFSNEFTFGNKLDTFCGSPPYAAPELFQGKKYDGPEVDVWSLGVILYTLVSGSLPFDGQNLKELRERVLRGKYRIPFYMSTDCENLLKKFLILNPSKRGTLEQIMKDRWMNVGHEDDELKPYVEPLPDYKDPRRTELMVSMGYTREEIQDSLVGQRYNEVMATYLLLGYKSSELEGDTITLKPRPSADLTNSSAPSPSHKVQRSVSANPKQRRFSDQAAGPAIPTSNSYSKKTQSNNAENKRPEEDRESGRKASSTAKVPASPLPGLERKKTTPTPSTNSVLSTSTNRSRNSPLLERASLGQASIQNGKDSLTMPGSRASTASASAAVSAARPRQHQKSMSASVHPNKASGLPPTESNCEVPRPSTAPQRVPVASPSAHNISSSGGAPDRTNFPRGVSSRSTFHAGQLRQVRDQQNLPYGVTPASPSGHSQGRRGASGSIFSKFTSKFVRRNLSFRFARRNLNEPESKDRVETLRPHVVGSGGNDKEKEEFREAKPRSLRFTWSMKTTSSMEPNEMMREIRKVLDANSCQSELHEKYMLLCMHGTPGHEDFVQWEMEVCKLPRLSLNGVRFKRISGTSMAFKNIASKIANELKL
# Sequence of Serine/threonine-protein kinase SIK2 (Homo sapiens) (Q9H0K1 whole entry, looked up): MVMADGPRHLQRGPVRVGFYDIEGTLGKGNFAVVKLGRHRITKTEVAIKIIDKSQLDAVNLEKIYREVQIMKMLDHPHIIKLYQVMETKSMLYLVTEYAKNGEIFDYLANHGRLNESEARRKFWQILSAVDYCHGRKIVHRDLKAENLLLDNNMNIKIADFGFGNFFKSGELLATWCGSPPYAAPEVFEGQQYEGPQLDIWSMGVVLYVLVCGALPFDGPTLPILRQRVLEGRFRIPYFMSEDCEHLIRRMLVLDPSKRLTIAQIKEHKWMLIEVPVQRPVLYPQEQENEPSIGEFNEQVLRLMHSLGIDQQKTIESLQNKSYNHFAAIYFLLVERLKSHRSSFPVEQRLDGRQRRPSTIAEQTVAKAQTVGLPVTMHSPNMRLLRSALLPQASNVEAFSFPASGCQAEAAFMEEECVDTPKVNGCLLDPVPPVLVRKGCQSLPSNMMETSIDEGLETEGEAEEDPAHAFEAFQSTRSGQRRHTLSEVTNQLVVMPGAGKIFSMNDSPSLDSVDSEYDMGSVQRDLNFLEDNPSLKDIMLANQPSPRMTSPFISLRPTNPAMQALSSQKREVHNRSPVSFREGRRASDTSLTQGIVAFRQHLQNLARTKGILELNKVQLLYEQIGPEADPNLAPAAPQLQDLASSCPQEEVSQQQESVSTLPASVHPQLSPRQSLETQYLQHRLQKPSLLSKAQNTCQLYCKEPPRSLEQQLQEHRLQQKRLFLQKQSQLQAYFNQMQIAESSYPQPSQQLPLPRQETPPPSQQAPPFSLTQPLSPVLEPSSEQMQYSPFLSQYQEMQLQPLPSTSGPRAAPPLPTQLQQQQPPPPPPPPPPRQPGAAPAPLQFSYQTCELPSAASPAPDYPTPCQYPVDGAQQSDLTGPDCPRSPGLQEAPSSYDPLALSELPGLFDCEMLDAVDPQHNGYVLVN
# Sequence of Serine/threonine-protein kinase SIK1 (Homo sapiens) (P57059 whole entry): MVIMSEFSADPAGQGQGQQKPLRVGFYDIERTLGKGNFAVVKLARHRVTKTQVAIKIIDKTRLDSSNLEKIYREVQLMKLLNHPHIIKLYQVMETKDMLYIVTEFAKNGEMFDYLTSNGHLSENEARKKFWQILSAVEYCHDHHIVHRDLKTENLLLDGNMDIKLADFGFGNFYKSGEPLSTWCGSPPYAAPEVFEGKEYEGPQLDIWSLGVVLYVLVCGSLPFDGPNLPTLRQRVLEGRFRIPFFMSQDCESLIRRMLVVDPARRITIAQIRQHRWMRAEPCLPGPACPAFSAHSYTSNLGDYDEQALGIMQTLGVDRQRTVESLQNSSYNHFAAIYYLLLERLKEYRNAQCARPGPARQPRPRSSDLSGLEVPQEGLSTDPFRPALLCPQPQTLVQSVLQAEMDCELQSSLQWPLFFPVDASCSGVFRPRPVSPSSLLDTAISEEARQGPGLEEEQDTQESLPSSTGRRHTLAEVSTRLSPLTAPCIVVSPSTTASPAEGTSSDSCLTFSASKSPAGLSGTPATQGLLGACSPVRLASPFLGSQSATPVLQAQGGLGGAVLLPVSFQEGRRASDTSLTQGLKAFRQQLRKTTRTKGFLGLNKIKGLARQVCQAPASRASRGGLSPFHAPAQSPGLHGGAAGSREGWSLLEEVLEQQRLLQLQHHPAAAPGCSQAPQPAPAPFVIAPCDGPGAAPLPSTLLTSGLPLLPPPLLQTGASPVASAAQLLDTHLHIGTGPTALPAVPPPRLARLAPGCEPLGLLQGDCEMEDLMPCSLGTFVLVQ
# Sequence of Phosphorylase b kinase gamma catalytic chain, skeletal muscle/heart isoform (Homo sapiens) (Q16816 whole entry, looked up, canonical isoform): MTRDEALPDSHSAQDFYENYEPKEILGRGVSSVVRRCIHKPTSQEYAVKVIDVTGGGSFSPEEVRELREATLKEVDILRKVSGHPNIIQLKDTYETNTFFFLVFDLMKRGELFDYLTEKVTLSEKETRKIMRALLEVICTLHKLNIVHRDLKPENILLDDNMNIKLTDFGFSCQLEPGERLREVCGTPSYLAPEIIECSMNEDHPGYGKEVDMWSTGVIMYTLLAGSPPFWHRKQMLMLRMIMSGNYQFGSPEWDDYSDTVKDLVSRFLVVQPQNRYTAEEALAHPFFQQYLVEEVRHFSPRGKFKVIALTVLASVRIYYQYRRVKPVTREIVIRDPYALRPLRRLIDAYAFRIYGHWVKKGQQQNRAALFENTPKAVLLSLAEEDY
SMILES,inhibition [1],inhibition [2],inhibition [3],inhibition [4],inhibition [5],inhibition [6],inhibition [7],inhibition [8],inhibition [9],inhibition [10],inhibition [11],inhibition [12],inhibition [13],inhibition [14],inhibition [15],inhibition [16],inhibition [17],inhibition [18],inhibition [19],inhibition [20]
NS(=O)(=O)c1ccc(N/N=C2\C(=O)Nc3ccc(-c4cnco4)cc32)cc1,16.6%,0.16%,4.38%,5.17%,27.9%,1.94%,4.44%,4.65%,38.9%,-0.37%,24.5%,1.42%,15.5%,1.08%,3.26%,1.71%,14.3%,-1.16%,7.34%,7.17%
O=C(Nc1n[nH]c2nc(-c3ccco3)ccc12)C1CC1,0.11%,0.36%,-0.43%,1.05%,3.2%,0.75%,-0.31%,1.36%,0.54%,0.1%,-0.06%,0.6%,-0.35%,-0.19%,-1.25%,4.89%,3.71%,0.98%,3.32%,1.19%
COC(=O)Nc1nc2ccc(Sc3ccc(NC(=O)Nc4cc(C(F)(F)F)ccc4F)cc3)cc2[nH]1,-0.67%,1.15%,2%,8.5%,-0.17%,1.59%,0.05%,33.7%,-0.09%,-0.3%,-0.09%,1.76%,2.48%,0.03%,-0.97%,3.94%,0.98%,4.86%,0.47%,-0.64%
CS(=O)(=O)CCNCc1ccc(-c2ccc3ncnc(Nc4ccc(OCc5ccccc5)c(Br)c4)c3c2)o1,-0.56%,-0.29%,0.16%,7%,3.21%,5.03%,4.55%,-0.99%,-0.09%,-3.07%,-3.1%,-0.66%,-0.32%,1.32%,2.06%,2.19%,8.17%,4.6%,4.18%,1.02%
COc1cccc(-n2cnc3c(N/N=C/c4ccncc4)ncnc32)c1,4.05%,1.87%,4.15%,-0.02%,2.55%,1.83%,6.48%,-0.24%,-0.03%,-3.51%,-3.43%,3.67%,6.5%,0.59%,2.56%,1.88%,12%,9.07%,34.1%,0.99%
COc1cc2ncn(-c3cc(OCCc4ccccc4)c(C(N)=O)s3)c2cc1OC,2.11%,0.16%,-0.56%,3.81%,2.4%,1.37%,0.33%,-0.26%,-0.29%,-0.04%,0.47%,-1.48%,-2.48%,0.21%,-0.58%,3.59%,9.48%,1.23%,3.75%,0.96%
Fc1ccc(-c2ncn(C3CCNCC3)c2-c2ccnc(Oc3ccc(Oc4ccccc4)cc3)n2)cc1,4.07%,-2.03%,-0.39%,0.96%,-5.23%,5.51%,6.26%,0.09%,0.87%,-0.33%,-0.39%,-1.06%,0.02%,1.12%,1.72%,7.97%,12.8%,6.45%,10.1%,2.66%
